# Counter-ions that a name gives are not always drawn. Over roughly 2,000 compounds, “fractional viability relative to vehicle” has its median near 0.91; the lowest 2% begin near 0.045. This excerpt belongs to a sample that is enriched for the lowest values.
# System: TYKNU
# Test: fractional viability relative to vehicle; TYKNU is a high-grade serous ovarian cancer line; higher = less growth inhibition
# Settings: 72 h
# Summary of the method: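 Drug treatment lasted 72 h, with cells grown at 37 °C in 5% CO2 in RPMI 1640 supplemented with 10% FBS. Beforehand, TYKNU control cells or their lentiCRISPRv2 knockout derivatives had been seeded at 500 cells per well into drug-stamped 384-well plates carrying a ~2100-compound library at 2 or 10 μM, in duplicate. Viability came from Cell Titer Glo luminescence, with averaged duplicate treatment wells normalised to duplicate control wells in the same plate position.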
# [1] = 2uM, genotype: DNM1L knockout (sgDNM1L #1)
# [2] = 2uM, genotype: sgCTRLA1 (non-targeting control)
# [3] = 10uM, genotype: DNM1L knockout (sgDNM1L #1)
# [4] = 10uM, genotype: sgCTRLA1 (non-targeting control)
SMILES,fractional viability [1],fractional viability [2],fractional viability [3],fractional viability [4]
C[C@@]1(C(=O)Nc2ccc(F)nc2)CCCN1c1nc(Nc2cc(C3CC3)n[nH]2)c2cccn2n1,0.561,0.689,0.282,0.252
O=C(N/N=C/c1cc(O)c(O)cc1O)c1cc2ccccc2cc1O [Dyngo-4a],0.912,1.05,0.857,0.867
Oc1ccc(Cc2nc3c(Cc4ccccc4)nc(-c4ccc(O)cc4)cn3c2O)cc1 [Coelenterazine],0.928,1.05,0.977,0.839
O=C1N=C(O)NC1(c1ccccc1)c1ccccc1 [Phenytoin sodium],1.03,1.09,0.864,1.04
CCc1cc(Nc2nccc(-c3c(-c4ccc(OC)c(C(=O)Nc5c(F)cccc5F)c4)nc4ccccn34)n2)c(OC)cc1N1CCC(N2CCN(S(C)(=O)=O)CC2)CC1,1.12,1.04,0.72,0.915
CC(O)c1cc(C(=O)N[C@@H](C)Cn2ccc(-c3ccc(C#N)c(Cl)c3)n2)n[nH]1 (stereo partly specified),0.762,0.897,0.94,0.769
CN(C)Cc1c(C(=O)NCCOc2ccc(C(=O)NO)cc2)oc2ccccc12,0.184,0.244,0.0877,0.133
COc1cccc(-n2c(=O)[nH]c3cc(Cl)n(-c4ccc(-c5cccc(OC)c5O)cc4)c3c2=O)c1,0.844,1.02,0.857,0.918
CN1CCCN(C(=O)c2cccc(-c3ccc(/C=C4/C(=O)Nc5ccc(Cl)cc54)o3)c2)CC1,0.0585,0.0575,0.0139,0.00867
CN1CCN(C(=O)c2cc3cc(Cl)ccc3[nH]2)CC1,1.13,1.23,0.961,1.16
COc1ccc2[nH]cc(/C=C3\C(=O)Nc4ccc(NC(=O)CCN5CCCCC5)cc43)c2c1,0.761,0.929,0.809,0.795
O=C(Nc1nc2cccc(-c3ccc(CN4CCS(=O)(=O)CC4)cc3)n2n1)C1CC1 [Filgotinib (GLPG0634)],0.73,0.849,0.493,0.573
CC(=O)OCOC(=O)CN(CC(=O)OCOC(C)=O)c1ccccc1OCCOc1ccccc1N(CC(=O)OCOC(C)=O)CC(=O)OCOC(C)=O,0.391,0.569,0.0416,0.0639
CC(=O)Oc1ccccc1C(=O)O [Aspirin],0.863,1.09,1.01,1.05
O=C(NNc1nc2cc(F)ccc2n2cccc12)c1cnccn1,0.358,0.282,0.269,0.247
Nc1c(CC(=O)O)cccc1C(=O)c1ccc(Br)cc1 [Bromfenac Sodium],0.888,1.1,0.801,1.05
CCN(CC)CCNC(=O)c1c(C)[nH]c(/C=C2\C(=O)Nc3ccc(F)cc32)c1C [Sunitinib],0.544,0.67,0.0734,0.0439
CCN(CC)CCNC(=O)c1ccc(N)cc1 [Procainamide HCl],0.791,1,0.633,0.929
"Cc1[nH]c(/C=C2\C(=O)Nc3ccccc32)c(C)c1CCC(=O)O [TSU-68 (SU6668, Orantinib)]",0.962,1.11,0.869,1.02
CCN(CC)CCNC(=O)c1c(C)[nH]c(/C=C2\C(=O)Nc3ccc(F)cc32)c1C [Sunitinib Malate],0.853,0.819,0.169,0.122

SMILES,fractional viability [1],fractional viability [2],fractional viability [3],fractional viability [4]
"O=C(c1ccc(F)c(F)c1Nc1ccc(I)cc1F)N1CC(O)([C@@H]2CCCCN2)C1 [Cobimetinib (GDC-0973, RG7420)]",0.814,1.03,0.942,0.846
Nc1ccc2ncnc(NCCc3ccc(Oc4ccccc4)cc3)c2c1,0.604,0.444,0.596,0.43
COc1cc(/C=C/C(=O)N2CCC=CC2=O)cc(OC)c1OC [Piperlongumine],0.302,0.319,0.0446,0.0292
COc1ccc(/C=C\c2cc(OC)c(OC)c(OC)c2)cc1O [Combretastatin A4],0.11,0.122,0.111,0.073
COc1cc(/C=C/C(=O)N2CCN(CC(=O)N3CCCC3)CC2)cc(OC)c1OC [Cinepazide maleate],1.08,0.973,1.1,1.02
COc1ccc2cc(OCC3(C(=O)O)CN(C(=O)c4ccc(F)cc4)C3)ccc2c1,0.822,1.12,0.788,1.11
COCCOc1ccc2c(c1)ncn2-c1ccc2cccc(N3CCC(N)CC3)c2n1,0.892,0.893,0.13,0.139
Cc1cc(C)c(CNC(=O)c2cc(-c3ccc(N4CCN(C)CC4)nc3)cc3c2c(C)cn3C(C)C)c(=O)[nH]1,0.782,1.03,0.669,0.609
O=C(NC1CC1)c1cc(-c2cccs2)on1 [Isoxazole 9 (ISX-9)],0.927,0.844,0.795,0.662
CC(CNC(=O)c1cccnc1)NC(=O)c1cccnc1 (stereo unspecified) [Nicaraven],0.754,1.07,0.726,0.99
COc1ncc(-c2ccc3nccc(-c4ccnnc4)c3c2)cc1NS(=O)(=O)c1ccc(F)cc1F,0.446,0.184,0.0665,0.0352
"CCCS(=O)(=O)Nc1ccc(F)c(C(=O)c2c[nH]c3ncc(-c4ccc(Cl)cc4)cc23)c1F [Vemurafenib (PLX4032, RG7204)]",1.05,1.26,0.823,0.974
COC(=O)N[C@H](C(=O)N1CCC[C@H]1c1ncc(-c2ccc(-c3ccc(-c4cnc([C@@H]5CCCN5C(=O)[C@@H](NC(=O)OC)C(C)C)[nH]4)cc3)cc2)[nH]1)C(C)C,1.04,1,0.511,0.654
C=CC(=O)Nc1ccc2ncnc(Nc3ccc(OCc4cccc(F)c4)c(Cl)c3)c2c1,0.704,0.853,0.044,0.0416
C=CC(=O)Nc1ccc2ncnc(Nc3cccc(Br)c3)c2c1,0.927,0.921,0.248,0.317
CS(=O)(=O)CCNCc1ccc(-c2ccc3ncnc(Nc4ccc(OCc5cccc(F)c5)c(Cl)c4)c3c2)o1,1.08,1.02,0.179,0.303
COCC(=O)NC/C=C/c1ccc2ncnc(Nc3ccc(Oc4ccc(C)nc4)c(C)c3)c2c1,1.07,1.08,0.886,1.06
Cc1c(Cn2c(C)nc3c(C(=O)O)cc(N4CCOCC4)cc32)cccc1C(F)(F)F,0.754,0.989,0.83,0.849
CC[C@@H]([C@H](C)O)n1ncn(-c2ccc(N3CCN(c4ccc(OC[C@@H]5CO[C@@](Cn6cncn6)(c6ccc(F)cc6F)C5)cc4)CC3)cc2)c1=O [Posaconazole],0.919,1.13,0.868,1.05
C=CC(=O)Nc1cccc(Oc2nc(Nc3ccc(N4CCN(C)CC4)cc3)ncc2Cl)c1,0.338,0.355,0.157,0.146

SMILES,fractional viability [1],fractional viability [2],fractional viability [3],fractional viability [4]
C=CC(=O)Nc1cccc(Oc2nc(Nc3ccc(N4CCN(C)CC4)cc3OC)ncc2Cl)c1,0.754,0.963,0.345,0.492
C=CC(=O)Nc1cccc(Sc2nc(Nc3ccc(N4CCN(C)CC4)cc3)ncc2Cl)c1,0.965,0.898,0.0379,0.0337
C=CC(=O)Nc1ccc(CN2C(=O)N(c3cc(OC)cc(OC)c3)Cc3cnc(Nc4ccc(N5CCN(C)CC5)cc4)nc32)cc1,0.926,0.803,0.0593,0.0423
CCC(=O)Nc1cccc(Oc2nc(Nc3ccc(N4CCN(C)CC4)cc3OC)ncc2Cl)c1,0.867,0.981,0.303,0.347
C=CC(=O)Nc1cccc(Nc2nc(Nc3ccc(N4CCN(C(C)=O)CC4)cc3OC)ncc2C(F)(F)F)c1,0.528,0.856,0.24,0.235
C[C@@H](Nc1cc(F)cc(F)c1)c1cc(C(=O)N(C)C)cc2c(=O)cc(N3CCOCC3)oc12,0.647,0.847,0.701,0.566
CN(C)C/C=C/C(=O)Nc1cc2c(Nc3ccc(F)c(Cl)c3)ncnc2cc1O[C@H]1CCOC1 [Afatinib (BIBW2992)],0.578,0.809,0.0953,0.0868
CN(C)C/C=C/C(=O)Nc1cc2c(Nc3ccc(F)c(Cl)c3)ncnc2cc1O[C@H]1CCOC1 [Afatinib (BIBW2992) Dimaleate],0.77,0.984,0.77,0.767
O=S(=O)(N=Cc1c(O)ccc2ccccc12)c1cccs1,0.71,0.953,0.696,0.77
NC(=O)c1noc([C@H](CCCC2CCCCC2)CC(=O)NO)n1,0.928,1.03,0.623,0.827
CNS(=O)(=O)Nc1nccc(Cc2c(C)c3ccc(Oc4ncccn4)cc3oc2=O)c1F,0.326,0.304,0.239,0.199
COc1cc2c(Oc3ccc4[nH]c(C)cc4c3F)ncnc2cc1OCCCN1CCCC1 [Cediranib (AZD2171)],0.99,0.847,0.0461,0.0421
Cc1cc2c(F)c(Oc3ncnn4cc(OC[C@@H](C)O)c(C)c34)ccc2[nH]1,0.804,0.956,0.487,0.469
COc1cc2ncnc(Nc3ccc(F)c(Cl)c3)c2cc1OCCCN1CCOCC1 [Gefitinib (ZD1839)],1,1.11,0.492,0.555
Cc1ncc(CCCN(C)C)cc1Nc1ncc2c(n1)-c1ccc(C(F)(F)F)cc1NC(=S)C2,0.211,0.231,0.259,0.251
CC(C)(C)C[C@@H]1N[C@@H](C(=O)N[C@H]2CC[C@H](O)CC2)[C@H](c2cccc(Cl)c2F)[C@]12C(=O)Nc1cc(Cl)ccc12,0.274,0.277,0.259,0.225
CCN(CC)CCN(Cc1ccc(-c2ccc(C(F)(F)F)cc2)cc1)C(=O)Cn1c(SCc2ccc(F)cc2)nc(=O)c2c1CCC2,0.329,0.569,0.0156,0.00842
CC(C)(C)C(=O)Nc1ccc2c(c1)C(=O)C(=O)c1ccccc1-2,0.175,0.0968,0.0236,0.0127
CC(=O)Nc1ccccc1 [Acetanilide],0.896,1.08,0.878,1.14

# Reference: the supplement of paper PMC5919970
